# Test results published in ChEMBL document CHEMBL3988442, “University of Dundee, Small-Polar-MMV Screening Library” (2021).
# In all, about 48,000 compounds went through this assay and about 13,000 (27%) showed an effect of 50% or more. The list shows a part of the results.
# Test system: Wolbachia pipientis
# Assay: Anti-Wolbachia Cell-Based Screen
# Type: functional
# Parameters: scale not given: in the data most compounds retested in dose-response had high values
# Conditions: 5 µM
row,SMILES,Percent Effect
1,Cc1ccc(N(C)C2CCN(C(=O)CCc3ccco3)CC2)nn1,-5.46%
2,CNC(=O)NC(=O)Cn1cc(-c2ccccc2)cn1,-1.753%
3,Cc1ccc2c(c1)SCC(=O)N2CC(=O)N1CCC[C@H]1c1nc(C)no1,9.485%
4,Cc1ncc2c(n1)CCCC2NC(=O)c1ccccc1Cn1cncn1 (configuration not stated),-4.956%
5,Cc1ncc(CNC(=O)Cc2cccs2)c(C2CCCN2C)n1 (configuration not stated),125.2%
6,COCCOCC(=O)Nc1ccc(C)cc1Br,93.08%
7,CC(C)(C)n1ncc2c(=O)[nH]c(N3CC(O)C3)nc21,23.02%
8,CC(=O)N1CCc2[nH]nc(C(=O)N3CC=CC3)c2C1,-70.9%
9,COc1cc(CN2CC[C@@]3(CCCO3)[C@@H](O)C2)ccc1F,-7.237%
10,CC(C)(C)C(=O)c1ccsc1NC(=O)CCNC(=O)c1ccco1,-2.755%
11,NC(=O)C1CCN(CCc2ccc(NC(=O)C3CCC3)cc2)CC1,-0.7709%
12,O=c1[nH]cnc2c1CCN(S(=O)(=O)c1ccc(OC(F)(F)F)cc1)C2,93.77%
13,CC(C)NC(=O)N1CC[C@@H](N(C)C)[C@@H]1Cc1ccccc1.O=C(O)C(F)(F)F,0.7735%
14,CN(Cc1cc(C(C)(C)C)n[nH]1)Cc1c[nH]nc1-c1ccc(F)cc1,-14.5%
15,CC(C)(C)C(=O)N1C[C@H](c2ccsc2)[C@H]2CN(C3CCCCC3)CC[C@H]21.Cl,142.3%
16,COc1cc(CNCc2ccc(C(C)O)cc2)cc2c1OCO2 (configuration not stated),0.7709%
17,COCCNc1cc(C2CCCNC2)ccn1.Cl (configuration not stated),131.3%
18,C[C@H]1C[C@H]2CN(C(=O)C3=CCCC3)CC[C@H]2O1,-4.42%
19,COc1ccc(C(=O)N2CCCC(CNS(C)(=O)=O)C2)cc1F (configuration not stated),1.055%
20,CS(=O)(=O)NC1CCN(C(=O)c2[nH]c3ccc(Cl)cc3c2Cl)CC1,24.08%
21,Cc1cn2c(n1)CCC(NC(=O)CCn1cncn1)C2 (configuration not stated),-7.204%
22,NC(=O)c1cncc(N2CCN(Cc3cccc4nsnc34)CC2)n1,-24.77%
23,Nc1cc(-c2cncnc2C2CCN(C(=O)c3ccccc3)C2)ccn1 (configuration not stated),132.6%

row,SMILES,Percent Effect
1,Cc1ncc2c(n1)CCN(Cc1nc3ccccc3o1)C2,7.952%
2,O=C(O)C(F)(F)F.O=C(O)C(F)(F)F.c1ccc(OCc2nnc3n2CCN(CC2CCOCC2)C3)nc1,15.11%
3,Cc1nn(C)c(C)c1CN(C)C(=O)c1cccc(CCC(C)(C)O)c1,-10.94%
4,CN1CC(=O)N(c2cccnc2)CC12CCN(C(=O)c1cccn1C)C2.O=C(O)C(F)(F)F.O=C(O)C(F)(F)F (configuration not stated),108.5%
5,CCS(=O)(=O)N1CCC2(CCCN(Cc3cc(OC)ccc3F)C2)C1 (configuration not stated),-8.238%
6,Cc1nsc(NC(=O)N2CCCCC2CCO)n1 (configuration not stated),17.59%
7,COCCOc1ccc(NC(=O)C2CC(=O)N(C)C2)cn1 (configuration not stated),-11.2%
8,O=C(C[S+]([O-])c1ccc(F)c(F)c1)NCc1cc(F)cc(F)c1 (configuration not stated),-8.156%
9,COCC1CN(Cc2ccsc2)Cc2nn(C)cc21.O=C(O)C(F)(F)F (configuration not stated),2.999%
10,Cn1ccnc1CN1CCCC(CO)(CCc2ccccc2)C1 (configuration not stated),4.446%
11,COCCN(C)C[C@@H]1CN(C(=O)c2cccc(C#N)c2)C[C@@H]1CO,104.9%
12,Cc1cc(CNC(=O)N2CCN(c3nc(C)c(C)s3)CC2)no1,-6.921%
13,CN(Cc1ccc(F)cc1)CC1(O)CCN(C(=O)c2cccs2)C1 (configuration not stated),131.3%
14,COc1ccc(OCc2nc(C(=O)N3CC(O)C3)co2)cc1,-10.13%
15,CN(C)C1CCCN(Cc2cccc(Cn3cccn3)c2)CC1 (configuration not stated),-12.17%
16,O=C(CCCc1nc2ccccc2[nH]1)N1CCCC1c1ccccn1 (configuration not stated),-11.11%
17,CCC(=O)N1CCc2[nH]cnc2C12CCN(CC1CCOC1)CC2 (configuration not stated),-0.5236%
18,CN(Cc1cccs1)C1CCC[C@@H]2CN(C(N)=O)C[C@H]12.O=C(O)C(F)(F)F (some centres not stated),5.173%
19,Cc1cc(C(=O)N2CCc3nc(N4CCOCC4)nc(C)c3C2)c(C)o1.O=CO,94.45%
20,Cc1nccn1CCCn1cncc1-c1ccc2c(c1)CC(C)N2C.Cl (configuration not stated),92.09%
21,NC(=O)NCCC(=O)N1CCC(c2cc(-c3ccccc3Cl)n[nH]2)CC1,-13.9%
22,CC(C)(C)OC(=O)NC1CCC(NC(=O)c2ccc[nH]2)CC1 (configuration not stated),-46.12%
23,CCOCC1c2c(ncn2C(C)C)CCN1C(=O)CC (configuration not stated),-9.692%

row,SMILES,Percent Effect
1,Cc1ccc(CNCc2c(C)nn(C)c2N(C)C)cn1,-12.73%
2,CSc1ccccc1C(=O)Nc1ccc(OC2CCN(C)CC2)cc1,4.435%
3,CCc1oc(C(=O)NC(C)Cc2cnccn2)cc1CN1CCCC1 (configuration not stated),92.2%
4,CC(C)n1ccnc1C1CCCN(c2ccccn2)C1 (configuration not stated),3.899%
5,CC(C)c1nc(CN(C)C2CCN(CCc3ccncc3)C2)no1 (configuration not stated),78.23%
6,CSc1ccc(CNC2CCCc3c2cnn3C)cc1.Cl (configuration not stated),78.82%
7,CC(=O)N1CCC(c2ccnc(Nc3ccc(C)cn3)n2)C1 (configuration not stated),111.1%
8,Cc1cc(NCCO)nc(N2CCC(Cc3ccccc3)CC2)c1C#N.O=C(O)C(=O)O,-4.494%
9,COCCN(C)C[C@@H]1CCC[C@@H]2CN(c3cc(OC)ncn3)C[C@@H]21.O=C(O)C(F)(F)F,-6.847%
10,O=C(C1CCOCC1)N1CCc2ncnc(-c3ccc(F)cc3)c2CC1,-7.65%
11,CCCc1n[nH]c(C2CN(C(=O)c3ccc4c(c3)COC4)CCO2)n1 (configuration not stated),124.9%
12,O=C(NC1CCCC1)N1C[C@H]2CN(c3ccccn3)C[C@@]2(C(=O)O)C1,-9.055%
13,Cc1cn[nH]c1C1COCCN1C(=O)c1ccc2[nH]nnc2c1 (configuration not stated),120.8%
14,Cc1ncncc1C(=O)N1CCCN(Cc2ncc(Cl)n2C)CC1,13.88%
15,CC(C)CS(=O)(=O)CC(=O)N(C)Cc1ccc(OC(F)F)cc1,-10.21%
16,CCC(C)N(Cc1cccnc1)Cc1ccccc1Cn1cccn1 (configuration not stated),1.099%
17,Cn1cc(CNCCNC(=O)Cc2ccccc2)c(-c2cccnc2)n1,13.61%
18,Cc1nc(N(C)C)nc(N(C)Cc2cnccn2)c1C,49.18%
19,Cc1csc(CN(C)S(=O)(=O)c2ccc(C)c(N(C)C)c2)n1,11.95%
20,COc1ccc(C)cc1C(C(=O)O)N1CCN(Cc2ccccn2)CC1 (configuration not stated),-8.065%
21,Cc1ccc(N(C)S(=O)(=O)c2cc(C(=O)O)cs2)c(C)c1,115%
